The test system of experiment [1] is CRL-7250. The experiment in a line: Cytotoxic Profiling of Annotated Libraries Using Quantitative High-Throughput Screening (AID 1296008). Also: potency is read from the fitted curve at half-maximal effect. As to max response: % is scaled to controls: 0 for no effect and ±100 for the full control effect. The following applies: Five cell lines viability, CellTiter-Glo ATP luminescence, 48-72 h; max response: hits give low values. In short, it runs like this:
(§1)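 Cytotoxicity was measured as CellTiter-Glo ATP luminescence, read after 10 min at room temperature. Compound treatment of the cells lasted 48 or 72 hr at 37 degrees Celsius in a qHTS format.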

The next experiment concerns HaCat. The experiment is described as above. The conditions noted are these: Five cell lines viability, CellTiter-Glo ATP luminescence, 48-72 h; max response: hits give low values. In short, it runs like this:
as §1

The test system of the next experiment is KB-3-1. Described as above. The following applies: Five cell lines viability, CellTiter-Glo ATP luminescence, 48-72 h; max response: hits give low values. An outline of the steps: as §1
The next experiment deals with NIH3T3. The experiment is described as above. The following applies: Five cell lines viability, CellTiter-Glo ATP luminescence, 48-72 h; max response: hits give low values. In short, it runs like this: as §1
The subject of the next experiment is ICS. Kind of experiment: qHTS profiling for inhibitors of Plasmodium falciparum proliferation (AID 504749). Also: potency is read from the fitted curve at half-maximal effect. The following applies: P. falciparum in erythrocytes, SYBR Green DNA, 72 h; series mostly up to 28.7 µM. An outline of the steps: (§2)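 In a 72 h erythrocytic culture (37 C, humidified, 5% CO2) at 2.5% hematocrit and 0.3% starting parasitemia, compounds were tested; SYBR Green I in detergent lysis buffer stained parasite DNA overnight.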

The next experiment concerns JCK. The experiment is described as above. The following applies: P. falciparum in erythrocytes, SYBR Green DNA, 72 h; series mostly up to 28.7 µM. An outline of the steps:
as §2

The subject of another experiment is N140. The description is as above. The following applies: P. falciparum in erythrocytes, SYBR Green DNA, 72 h; series mostly up to 28.7 µM. In short, it runs like this:
as §2

The next experiment deals with P93_24. Described as above. The following applies: P. falciparum in erythrocytes, SYBR Green DNA, 72 h; series mostly up to 28.7 µM. An outline of the steps:
as §2

The test system of another experiment is P94_40. Described as above. The conditions noted are these: P. falciparum in erythrocytes, SYBR Green DNA, 72 h; series mostly up to 28.7 µM. In short, it runs like this:
as §2

Another experiment has as its system PAD. The description is as above. The conditions noted are these: P. falciparum in erythrocytes, SYBR Green DNA, 72 h; series mostly up to 28.7 µM. An outline of the steps: as §2
For the next experiment, the system named is PC15. Described as above. The conditions noted are these: P. falciparum in erythrocytes, SYBR Green DNA, 72 h; series mostly up to 28.7 µM. An outline of the steps: as §2
The next experiment has as its system PC26. The description is as above. The conditions noted are these: P. falciparum in erythrocytes, SYBR Green DNA, 72 h; series mostly up to 28.7 µM. In short, it runs like this: as §2
Another experiment relates to PC49. The description is as above. The conditions noted are these: P. falciparum in erythrocytes, SYBR Green DNA, 72 h; series mostly up to 28.7 µM. In short, it runs like this:
as §2

The next experiment has as its system SC27B. The experiment is described as above. The following applies: P. falciparum in erythrocytes, SYBR Green DNA, 72 h; series mostly up to 28.7 µM. In short, it runs like this:
as §2

A further experiment concerns TAB109. Described as above. The following applies: P. falciparum in erythrocytes, SYBR Green DNA, 72 h; series mostly up to 28.7 µM. In short, it runs like this: as §2
In the next experiment the test system is TAB113. The experiment is described as above. The following applies: P. falciparum in erythrocytes, SYBR Green DNA, 72 h; series mostly up to 28.7 µM. In short, it runs like this: as §2
The test system of the next experiment is TAB165. The description is as above. The conditions noted are these: P. falciparum in erythrocytes, SYBR Green DNA, 72 h; series mostly up to 28.7 µM. In short, it runs like this: as §2
The test system of a further experiment is W2. The experiment is described as above. The conditions noted are these: P. falciparum in erythrocytes, SYBR Green DNA, 72 h; series mostly up to 28.7 µM. An outline of the steps: as §2
Another experiment has as its system HEK293. The experiment in a line: Cytotoxic Profiling of Annotated Libraries Using Quantitative High-Throughput Screening (AID 1296008). Also: potency is read from the fitted curve at half-maximal effect. As to max response: % is scaled to controls: 0 for no effect and ±100 for the full control effect. The conditions noted are these: Five cell lines viability, CellTiter-Glo ATP luminescence, 48-72 h; max response: hits give low values. An outline of the steps: as §1
Experiment [2] has as its system CRL-7250. The experiment in a line: qHTS assay to identify novel small-molecules to repurpose for Merkel cell carcinoma treatment (AID 1296009). The conditions noted are these: MCC and control cell lines, CellTiter-Glo viability, 72 h; series mostly up to 44.8 µM. In short, it runs like this: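 Cell viability measured by CellTiter-Glo following 72 hr compound treatment at 37 degree celsius, with NPC and MIPE libraries tested in 8- and 11-point concentration series.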

Here are results for twelve compounds from PubChem BioAssay (NCATS).

The structures appear in SMILES notation. Where “and” joins values, the source holds several entries; their conditions need not be identical. Identical values can stand only once. Inconclusive results are not listed. Values without a mark were called inactive. Calls of active or inactive are those of the source. Calls follow the shape of the dose curve; as a rule, active = well fitted inhibition curve with a large enough effect; inconclusive = small, poorly fitted or top-dose-only effect; inactive = flat fitted curve, though single readings scatter.
Also: nearly all actives have a fitted effect of over 60% in size.

`Cc1ccc2c(c1)C1CN(C)CCC1N2` (centres undefined): the max response in the experiment on CRL-7250 [1] is -0.945%; with KB-3-1, -4.81%. For the same compound, the result in the experiment with HaCat and in the experiment on NIH3T3 was inactive.

With `CCOP(=S)(OCC)Oc1cc(C)nc(C(C)C)n1`, the Potency result in the experiment on ICS, in the experiment on JCK, with N140, in the experiment with P93_24, with P94_40 and in the experiment with PAD was “inactive” each time. In addition, the Potency entry with PC15, with PC26, with PC49, in the experiment with SC27B, with TAB109 and in the experiment on TAB113 was “inactive” throughout. For the same compound, the Potency entry in the experiment with TAB165 and in the experiment on W2 was “inactive” in each case. The max response in the experiment on CRL-7250 [1] is 1.07%; in the experiment on HaCat, 0.572%; with KB-3-1, 7.03%; in the experiment on NIH3T3, -12%. For the same compound, the compound was classed as inactive in the experiment on HEK293.

Consider `Cc1ncc(CNC(=O)N(CCCl)N=O)c(N)n1`, for which the Potency result in the experiment with ICS, with JCK, with N140, with P93_24, in the experiment with P94_40 and in the experiment on PAD was “inactive” in each case. For the same compound, the Potency result in the experiment with PC15, in the experiment on PC26, in the experiment on PC49, in the experiment on SC27B, in the experiment with TAB109 and in the experiment with TAB113 was “inactive” in each case. The Potency entry in the experiment on TAB165 and in the experiment on W2 was “inactive” in each case. Further, the max response with CRL-7250 [1] is 0.0102%; with HEK293 it was 2.72%; in the experiment with KB-3-1, 2.09%; in the experiment on NIH3T3, -2.43%.

Take `C=CCN1CC[C@]23c4c5ccc(O)c4O[C@H]2C(=O)CC[C@@]3(O)[C@H]1C5`: the max response with CRL-7250 [1] was -3.06%; with HaCat, -19.7%; in the experiment on KB-3-1, -7.11% and -7.3%; with NIH3T3, -3.86%.

As for `CCC1(C2=NCCN2)Cc2ccccc2O1` (centres undefined), the Potency entry in the experiment with ICS, in the experiment on JCK, in the experiment with PAD, with PC15, with PC26 and in the experiment with PC49 was “inactive” throughout. For the same compound, the Potency in the experiment on N140 is 12.6 µM (active); in the experiment on P94_40, 12.6 µM (active); in the experiment on TAB165, 11.2 µM (active); in the experiment with W2, 3.79 µM (active). The max response in the experiment with CRL-7250 [1] is -2.42%; in the experiment on HEK293, 2.14%; in the experiment with NIH3T3, -1.86%.

On to `C[C@@H]1O[C@@H](O[C@H]2C[C@@H](O)[C@]3(CO)[C@H]4[C@H](O)C[C@]5(C)[C@@H](C6=CC(=O)OC6)CC[C@]5(O)[C@@H]4CC[C@]3(O)C2)[C@H](O)[C@H](O)[C@H]1O`, for which the Potency in the experiment on CRL-7250 [1] was 29.6 nM (active) and 84.1 nM (active) and 89.3 nM (active); with HaCat, 266 nM (active) and 142 nM (active); in the experiment with KB-3-1, 52.6 nM (active) and 46.1 nM (active) and 112 nM (active). In the experiment with NIH3T3, the compound was classed as inactive.

As for `CC(C)CC(N(C)C)C1(c2ccc(Cl)cc2)CCC1` (centres undefined), the Potency result with ICS, in the experiment with JCK, in the experiment on N140, in the experiment on P93_24, with P94_40 and in the experiment on PAD was “inactive” each time. For the same compound, the Potency result in the experiment on PC15, in the experiment on PC26, in the experiment on PC49, with SC27B, with TAB109 and with TAB113 was “inactive” each time. The Potency entry in the experiment with TAB165 and in the experiment with W2 was “inactive” each time. Also, the max response in the experiment with CRL-7250 [1] was 1.51% and -18.8%; in the experiment with HaCat, -11.1%; in the experiment with KB-3-1, 20.9% and 1.72%; with NIH3T3, -0.177%. Besides, the compound was called inactive in the experiment with HaCat and in the experiment on NIH3T3.

On to `Oc1ccccc1-c1ccccc1`, for which the Potency result with ICS, in the experiment on JCK, with N140, with P93_24, in the experiment on P94_40 and in the experiment on PAD was “inactive” throughout. In addition, the Potency entry in the experiment on PC15, with PC26, in the experiment with PC49, with SC27B, with TAB109 and in the experiment with TAB113 was “inactive” each time. In the experiment with TAB165, the Potency result was “inactive”. Moreover, the call with CRL-7250 [1], in the experiment on NIH3T3 and with CRL-7250 [2] was inactive. Moreover, the max response in the experiment with HaCat is 1.64%; with KB-3-1, 2.06%.

For `N[C@@H](Cc1ccc(N(CCCl)CCCl)cc1)C(=O)O`, the Potency result in the experiment with JCK, with PC26 and with PC49 was “inactive” in each case. Further, the results for the Potency in the experiment on TAB165, with W2 and in the experiment with HEK293 were 11.2 µM (active), 6.75 µM (active) and 20.9 µM (active), respectively. Also, the max response in the experiment on CRL-7250 [1] is -7.43%; in the experiment with HaCat it was -1%; in the experiment with KB-3-1, -3.99% and -10.4%.

Turning to `CC(C)(N)Cc1ccc(Cl)cc1`, the Potency result in the experiment on ICS, with P93_24, in the experiment with P94_40, with PAD, with PC15 and in the experiment on PC49 was “inactive” throughout. The Potency result in the experiment on SC27B, in the experiment on TAB109, in the experiment on TAB113 and in the experiment on TAB165 was “inactive” in each case. Moreover, the max response with CRL-7250 [1] was 0.791%; with HEK293, 3.33%; with KB-3-1 it was -1.79%. The call in the experiment with HaCat and in the experiment with NIH3T3 was inactive.

On to `Nc1ccncc1`, for which the Potency result with ICS, in the experiment on JCK, in the experiment on N140, in the experiment with P93_24, in the experiment with P94_40 and in the experiment with PAD was “inactive” in each case. Besides, the Potency entry in the experiment with PC15, with PC49, in the experiment with SC27B, in the experiment on TAB109, with TAB113 and with TAB165 was “inactive” in each case. In addition, the Potency entry in the experiment on W2 was “inactive”. The max response is 4.16% in the experiment with CRL-7250 [1], -0.798% in the experiment on HEK293, 14.9% with KB-3-1 and 2.18% in the experiment on NIH3T3. Besides, the outcome with HaCat was inactive.

Take `O=[N+]([O-])c1cc([As](=O)(O)O)ccc1O`: the Potency was 3.16 µM (active) in the experiment on ICS; 3.55 µM (active) in the experiment on N140; 3.55 µM (active) with SC27B; 3.16 µM (active) in the experiment on TAB109; 3.16 µM (active) with TAB113; 3.55 µM (active) with TAB165. In addition, the Potency in the experiment on W2 is 2.56 µM (active). For the same compound, the max response with CRL-7250 [1] was -0.161%; in the experiment with HaCat it was -8.07%; with KB-3-1, -14.1%. The compound was called inactive in the experiment with HEK293 and in the experiment on NIH3T3.
